Source: PubChem BioAssay (National Center for Advancing Translational Sciences (NCATS))
ClpP mod: qHTS Assay for Activators of ClpP | AID 651965, 2013 | purified B. subtilis ClpP, FRET peptide cleavage, 20 min | Potency, µM (titrated, usually from 57.5 µM), for inactives: at the highest dose activity change, negative = active | 1.9% of 340,000 active | ATP-dependent Clp protease proteolytic subunit (Bacillus subtilis (strain 168)), P80244; active = well fitted falling curve with a large enough effect; inconclusive = small, poorly fitted or top-dose-only effect; inactive = no such curve, though single readings can be large or run the other way; also: the source files actives as falling curves though it sought activators and does not explain the sign; nearly all actives have a fitted effect of over 65% in size
Target sequence (P80244 whole entry, looked up): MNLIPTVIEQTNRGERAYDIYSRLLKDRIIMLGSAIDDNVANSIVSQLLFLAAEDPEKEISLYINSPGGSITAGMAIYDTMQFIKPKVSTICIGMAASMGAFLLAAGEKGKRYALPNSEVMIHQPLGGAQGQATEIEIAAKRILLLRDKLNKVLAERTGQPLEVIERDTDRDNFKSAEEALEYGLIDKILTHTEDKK
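Purified B. subtilis ClpP, 10 microg/mL final in Tris/HCl pH8 with KCl, BSA, glycerol and Tween-20, cleaved an Abz/nitrotyrosine-quenched decapeptide. Fluorescence (ex 320, em 430) was read at 0 and 20 min at room temperature. Delta was normalized to 5.8 microM ADEP and DMSO/no-enzyme controls.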
Sfp PPTase inh: Sfp phosphopantetheinyl transferase inhibition | Potency, µM, inactives show largest response in the series, negative = inhibition, most hits filed as inhibitors | AID 1490 | Biochemical Sfp PPTase activity, qHTS | 3.5% of 310,000 active;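 also: the enzyme is Sfp with the accession as filed and its product quenches rhodamine fluorescence; 0% = enzyme reaction without inhibitor and -100% = no enzyme wells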
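Compounds were incubated with enzyme (final 15 nM) for 15 min at room temperature before substrate addition started the reaction. Fluorescence at 525 nm excitation, 598 nm emission was recorded immediately and after 30 minutes.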
VP16 counter: counter-screen for ROR gamma inhibitors: Gal4-VP16 reporter; Drosophila S2 Gal4-VP16 UAS-luciferase, luminescence, 20 h; Potency, µM (series often up to 53.6 µM), for the others: at the highest dose activity, negative = inhibition, hits mostly inhibitors; 3.5% of 310,000 active;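 also: Gal4-VP16 expression switched on by copper sulfate through the metallothionein promoter; % is scaled to controls: 0 for no effect and ±100 for the full control effect; nearly all actives have a fitted effect of over 50% in size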
Epigenetic reg: epigenetic control regulation, reporter derepression | murine LDR cells, GFP reporter derepression, 30 h | Potency, µM (titrated, usually from 53.9 µM), without a hit: at the highest dose GFP activation, usual class: activators | 0.2% of 280,000 active | AID 1865; also: % of control where 0% means no effect; nearly all actives have a fitted effect of over 60% in size
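Reporter derepression read as number of fluorescent GFP-positive objects, 20-120 um in size, counted by laser-scanning cytometer. Mouse LDR line with an epigenetically silenced CMV-GFP locus; compound incubation 30 h, 37 C.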
RORgamma inh: blocks mouse ROR gamma transcriptional activity. P51450. Drosophila S2 Gal4-RORgamma UAS-luciferase reporter, 20 h. Potency, µM (highest dose often 53.6 µM), without a hit: at the top dose activity change, negative = inhibition, most hits filed as inhibitors. 5.4% of 310,000 active. AID 2551; also: % is scaled to controls: 0 for no effect and ±100 for the full control effect; nearly all actives have a fitted effect of over 60% in size
Target sequence (P51450 whole entry, looked up, the tested form may be a part): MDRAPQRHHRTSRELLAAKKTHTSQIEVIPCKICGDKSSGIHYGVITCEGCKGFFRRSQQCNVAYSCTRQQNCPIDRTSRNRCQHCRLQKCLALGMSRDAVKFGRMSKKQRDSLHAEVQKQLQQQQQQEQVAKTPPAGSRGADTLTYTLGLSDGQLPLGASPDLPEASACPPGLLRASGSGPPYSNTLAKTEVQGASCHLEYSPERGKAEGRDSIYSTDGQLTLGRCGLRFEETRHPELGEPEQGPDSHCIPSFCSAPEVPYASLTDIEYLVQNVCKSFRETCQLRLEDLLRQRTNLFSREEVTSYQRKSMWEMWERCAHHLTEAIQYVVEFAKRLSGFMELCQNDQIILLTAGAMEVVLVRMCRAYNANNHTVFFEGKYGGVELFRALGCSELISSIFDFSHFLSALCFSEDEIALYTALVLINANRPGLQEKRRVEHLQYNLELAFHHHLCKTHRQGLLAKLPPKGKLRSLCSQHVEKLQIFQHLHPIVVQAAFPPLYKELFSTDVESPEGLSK
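Read-out: Photinus luciferase luminescence; inhibitors lower reporter signal. Insect Schneider cells with Gal4-ROR gamma fusion under metallothionein promoter, UAS reporter; 700 uM final copper sulfate induction, 20 hr, ambient temperature.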
PINK1 modulator: changes PINK1 expression; 0.2% of 410,000 active; PINK1 immunofluorescence, high-content cytometry, 24 h; AID 624263; Potency, µM (titrated, usually from 76.6 µM), for the others: top-dose activation (PINK1 increase), usual class: activators; active = well fitted activation curve with a large enough effect; inconclusive = small, poorly fitted or top-dose-only effect; cell line not stated here; also: % of control where 0% means no effect; nearly all actives have a fitted effect of over 65% in size
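Decision-based qHTS: stable cells, 24 h exposure to five compound concentrations, CCCP as control. Fixed cells stained for PINK1 plus nuclear, mitochondrial and cell markers, cytometer read.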
The depositor's hits bear a star; [ ] = remark or other dose. Shown are actives, neighbours in structure and some others; about 8.1% of the full set was active somewhere. Unless noted, calls follow the shape of the dose curve; as a rule, active = well fitted curve in the direction sought with a large enough effect; inconclusive = small, poorly fitted or top-dose-only effect, or another doubt; inactive = no such curve, though single readings can be large; an effect the other way counts as inactive or inconclusive. Potency is read from the fitted curve at half-maximal effect.

What do the screens show for `NC(=S)N/N=C/c1ccccc1O`?
ClpP mod: -25.5%; Sfp PPTase inh: 15.8%; VP16 counter: 6.31µM*; Epigenetic reg: 3.1%; RORgamma inh: 3.55µM*; PINK1 modulator: -0.8%

Results for CN(C)c1ccc(CNC(=O)CCCN2C(=O)c3cccnc3Oc3ccc(Cl)cc32)cc1 ?
ClpP mod: -0.9%; Epigenetic reg: -0.2%; PINK1 modulator: 0.8%

How did COc1ccc(NC(=O)c2ccc(OC(F)F)cc2)cc1Cl do in these assays?
ClpP mod: 25.1µM*; Sfp PPTase inh: 4.5%; VP16 counter: 1.0%; Epigenetic reg: 0.3%; RORgamma inh: 12.8%; PINK1 modulator: 0.4%

How did COc1ccc(C(=O)NC(=S)Nc2ccccc2N2CCCCC2)cc1[N+](=O)[O-] do in these assays?
ClpP mod: 0.3%; Sfp PPTase inh: 8.8%; VP16 counter: 1µM*; Epigenetic reg: -1.1%; RORgamma inh: inconclusive; PINK1 modulator: 5.8%

What do the screens show for `COC(=O)C1=C(C)N(C)C(=O)NC1c1ccc(O)c(Cl)c1` (centres undefined)?
ClpP mod: 2.7%; Sfp PPTase inh: 18.9%; VP16 counter: 0.7%; Epigenetic reg: 1.2%; RORgamma inh: inconclusive; PINK1 modulator: -1.1%

Results for CC(C)NC(=S)N/N=C/c1cccnc1 ?
Sfp PPTase inh: -24.3%; VP16 counter: -24.7%; Epigenetic reg: 1.1%; RORgamma inh: inconclusive; PINK1 modulator: 1.5%

What do the screens show for `O=C(N/N=C/c1ccc(Cl)cc1Cl)c1ccc(-n2cnnn2)cc1`?
ClpP mod: -0.2%; PINK1 modulator: 3.4%

Results for COc1ccc(-n2cc(-c3ccccc3)[n+]3c2CCCCC3)cc1 ?
Sfp PPTase inh: 7.4%; VP16 counter: inconclusive; Epigenetic reg: 7.4%; RORgamma inh: 4.1%; PINK1 modulator: 0.6%

Results for COc1ccc(CCNC(=O)COc2ccc(-c3ccc(C#N)cc3)cc2)cc1 ?
ClpP mod: inconclusive; Sfp PPTase inh: -13.8%; VP16 counter: -4.8%; Epigenetic reg: 0.0%; RORgamma inh: 0.3%; PINK1 modulator: 6.4%

Results for COc1cc(S(=O)(=O)N2CCCCCC2)ccc1-n1cnnn1 ?
ClpP mod: -0.4%; Sfp PPTase inh: 44.7µM*; VP16 counter: 0.2%; Epigenetic reg: -0.8%; RORgamma inh: -8.5%

What do the screens show for `Nc1ncnc2c1ncn2[C@@H]1O[C@H](C(=O)NC2CC2)[C@@H](O)[C@H]1O`?
Sfp PPTase inh: 4.9%; Epigenetic reg: 0.0%

What do the screens show for `CCc1ccccc1NCc1nnc2n1CCCCC2`?
ClpP mod: -1.2%; Epigenetic reg: -2.1%; PINK1 modulator: 2.3%

How did O=C1CC(N2CCN(C3CC(=O)N(CCc4ccccc4)C3=O)CC2)C(=O)N1CCc1ccccc1 (centres undefined) do in these assays?
ClpP mod: 1.8%; Sfp PPTase inh: 15.1%; VP16 counter: -2.0%; Epigenetic reg: -1.0%; RORgamma inh: 38.3%; PINK1 modulator: -1.5%[38.3 µM]

Results for CC(NCc1ccc(OCc2ccc(Cl)cc2)cc1)C(O)c1ccccc1 (centres undefined) ?
Sfp PPTase inh: inconclusive; VP16 counter: inconclusive; Epigenetic reg: 7.0%; RORgamma inh: 35.5µM*; PINK1 modulator: -3.4%

Results for COn1c(-n2nc(C)cc2C)nc2ccccc2c1=O ?
ClpP mod: 0.8%; Sfp PPTase inh: -17.1%; VP16 counter: 7.08µM*; Epigenetic reg: -0.6%; RORgamma inh: 7.94µM*; PINK1 modulator: 2.4%

How did COc1cc(OC)c(Nc2nc3ccccc3c3nncn23)cc1Cl do in these assays?
ClpP mod: 4.0%; Epigenetic reg: -2.4%; PINK1 modulator: 3.1%

What do the screens show for `COC(=O)c1ccc(C(=O)OC)c(NC(=S)N2CCCCC2C)c1` (centres undefined)?
ClpP mod: inconclusive; Sfp PPTase inh: inconclusive; VP16 counter: inconclusive; Epigenetic reg: -1.0%; RORgamma inh: 15.8µM*; PINK1 modulator: 1.9%

Results for COc1ccc(C2CC(c3cccs3)=NN2C(=O)CCC(=O)O)cc1 (centres undefined) ?
ClpP mod: inconclusive; Sfp PPTase inh: 29.7%; VP16 counter: 5.6%; RORgamma inh: -11.8%[1.91 µM]; PINK1 modulator: -0.4%

How did COc1ccc(C2c3c(ncn(CCN4CCOCC4)c3=N)Oc3ccc4ccccc4c32)cc1OC (centres undefined) do in these assays?
ClpP mod: -3.2%; Sfp PPTase inh: -50.5%; VP16 counter: 12.6µM*; Epigenetic reg: 0.8%; RORgamma inh: -107.9%; PINK1 modulator: 1.0%

What do the screens show for `CC(=O)c1ccc(N2CCN(S(=O)(=O)c3ccc4c(c3)CC(C)N4C(=O)C3CC3)CC2)cc1` (centres undefined)?
ClpP mod: -23.3%; Sfp PPTase inh: -2.5%; VP16 counter: 11.2µM*; RORgamma inh: -40.9%; PINK1 modulator: 2.2%

How did O=C(c1ccc(F)cc1)c1cc2ccc(O)cc2oc1=O do in these assays?
Sfp PPTase inh: 5.8%; VP16 counter: -3.4%; RORgamma inh: -11.2%; PINK1 modulator: 2.0%

What do the screens show for `Cc1cc(C)c(CN2CCN(Cc3ccc(C)o3)C(CCO)C2)c(-n2cccn2)c1` (centres undefined)?
ClpP mod: 25.1µM*; Sfp PPTase inh: -2.4%; VP16 counter: 11.8%; Epigenetic reg: -4.3%; RORgamma inh: 0.0%; PINK1 modulator: 2.5%

What do the screens show for `O=C(N/N=C\c1cn(-c2ccccc2)nc1-c1ccccc1)c1ccc2c(c1)OCO2`?
ClpP mod: -21.4%; Sfp PPTase inh: 7.2%; VP16 counter: inconclusive; Epigenetic reg: -0.9%; RORgamma inh: 1.78µM*; PINK1 modulator: 6.5%

How did CN(C)c1cccc(C(=O)Nc2nc3ccccc3[nH]2)c1 do in these assays?
Sfp PPTase inh: 2.4%; VP16 counter: 11.2µM*; RORgamma inh: 5.01µM*; PINK1 modulator: 4.8%

What do the screens show for `C/C(=N\NC(=S)NC(C)C)c1ccco1`?
ClpP mod: -5.5%; Sfp PPTase inh: -16.3%; VP16 counter: 4.47µM*; Epigenetic reg: -0.4%; RORgamma inh: inconclusive; PINK1 modulator: -0.3%

What do the screens show for `O=c1c2ccccc2[nH]c(=S)n1Cc1ccccc1Cl`?
Sfp PPTase inh: 18.2%; VP16 counter: 5.01µM*; RORgamma inh: 3.55µM*; PINK1 modulator: 16.5%

How did CN1CCc2c(sc(/N=C/c3cccs3)c2C(N)=O)C1 do in these assays?
ClpP mod: 10µM*; Sfp PPTase inh: 2.2%; VP16 counter: 4.7%; Epigenetic reg: -0.4%; RORgamma inh: 13.3%; PINK1 modulator: 2.5%
